Records with an inconclusive call do not appear. Active and inactive are the calls of the source. Calls come from the whole dose curve; as a rule, active = well fitted curve in the direction sought with a large enough effect; inconclusive = small, poorly fitted or top-dose-only effect, or another doubt; inactive = no such curve, though single readings can be large; an effect the other way counts as inactive or inconclusive.
What was measured:
[1] = Cytotoxicity qHTS for assessment of Hepg2 cells membrane integrity screened against the NCATS CANVASS Library (AID 1347387)
In short: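 HepG2 cells (2000/well) attached overnight at 37C, then received compounds in an 11-point series at 0.59 nM - 46 uM final for 5 hr. LDH release was detected fluorometrically (ex 560/em 590 nm) with CytoTox-ONE reagent after 10 min at room temperature.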

[2] = qHTS for Activators of p53 Stress Response Pathway screened against the NCATS CANVASS Library (AID 1347388)
Description: Natural products and their derivatives continue to be wellsprings of nascent therapeutic potential. However, many laboratories have limited resources for biological evaluation, leaving their previously isolated or synthesized compounds largely or completely untested. To address this issue, the Canvass library of natural products was assembled (https://tripod.nih.gov/canvass), in collaboration with academic and industry researchers, for quantitative high-throughput screening (qHTS) across a diverse set of cell-based and biochemical assays. […] The library was formatted into 1536-well plates and evaluated in 50 qHTS (in an 11-pnt concentration series) bioassays with broad scope of disease-relevant mechanisms. The resulting data set from 50 different assays was then systematically analyzed to identify overall trends and specific natural products with interesting biological activities. […] The activation of the report gene under culture conditions can be detected by fluorescence intensity. […]
p53-screen protocol: 1. […] The fluorescence readout was obtained using the EnVision microplate reader (PerkinElmer) equipped with a 405 nm excitation and 460 nm and 530 nm emission filters. The ratio of 460 nm / 530 nm readout was calculated and used for data analysis. […]

[3] = qHTS assay for small molecule disruptors of mitochondrial membrane potential screened against the NCATS CANVASS Library (AID 1347389)
In short: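 HepG2 cells (2,000/well) were plated overnight at 37C, exposed to compound for 1 hr at 37C/5% CO2, then loaded with Mito-MPS dye for 30 min. Depolarization was read as a drop in red (590 nm) to green (535 nm) fluorescence ratio.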

[4] = Secretion counterscreen for inhibitors of the SERCaMP assay screened against the NCATS CANVASS Library (AID 1347390)
In short: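 SH-SY5Y cells expressing constitutively secreted GLuc, 1000 cells/well, attached 4 h at 37C, then exposed to compounds (0.001 - 77 uM, 11-pnt series) for 20 h. Coelenterazine added; luminescence read to flag secretory-pathway interferers.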

[5] = qHTS for activators of Nrf2/ARE signaling pathway screened against the NCATS CANVASS Library (AID 1347391)
In short: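 ARE-bla HepG2 beta-lactamase reporter cells, 2000 cells/well, were preincubated 5 h, then exposed to compounds (11-point series) for 16 h at 37C. CCF4 fluorescence (ex 405, em 460/530 nm) after 2 h at room temperature.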

[6] = qHTS for activators of dead-cell proteases activity screened against the NCATS CANVASS Library (AID 1347392)
In short: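 HepG2 cells, 2000/well, attached 18 h at 37C, then exposed to compounds (11-point qHTS) for 5 h. Dead-cell protease release read as luminescence from cell-impermeant AAF-aminoluciferin substrate after 15 min at room temperature.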

[7] = Vero-766 cells viability qHTS against the NCATS CANVASS Library: Counterscreen for Zika virus inhibition assay (AID 1347394)
In short: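 Uninfected Vero 766 (African green monkey) cells, 1000/well, attached overnight, then exposed 72 h at 37C to compounds (11-point qHTS). Viability read by CellTiter-Glo luminescence; media-only wells served as 100% inhibition.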

[8] = qHTS for inhibitors of Wild type Zika virus screened against the NCATS CANVASS Library (AID 1347396)
In short: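 Vero 766 cells, 1000/well, o/n attach; cpds pin-transferred (11-pt qHTS); WT Zika added; 72 h, 37C, 5% CO2; CellTiter Glo lumi. Uninfected + vehicle = 100% inhibition.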

[9] = Viability qHTS for inhibitors of the SERCaMP assay screened against the NCATS CANVASS Library (AID 1347400)
In short: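 SH-SY5Y-GLuc SERCaMP MJH297-derived cells (1000 cells/well) were pre-incubated 4 h at 37C, then exposed to compounds for 48 h. Viability was read as CellTiter-Glo luminescence; bortezomib served as positive control.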

[10] = Redox Reaction Profiling qHTS: Assay Interference Panel against the NCATS CANVASS Library (AID 1347401)
Description: Natural products and their derivatives continue to be wellsprings of nascent therapeutic potential. However, many laboratories have limited resources for biological evaluation, leaving their previously isolated or synthesized compounds largely or completely untested. To address this issue, the Canvass library of natural products was assembled (https://tripod.nih.gov/canvass), in collaboration with academic and industry researchers, for quantitative high-throughput screening (qHTS) across a diverse set of cell-based and biochemical assays. […] The library was formatted into 1536-well plates and evaluated in 50 qHTS (in an 11-pnt concentration series) bioassays with broad scope of disease-relevant mechanisms. The resulting data set from 50 different assays was then systematically analyzed to identify overall trends and specific natural products with interesting biological activities. […]
Redox Profiling assay protocol: 1. […] An initial fluorescence readout was obtained using the ViewLux plate reader (PerkinElmer) using a 525 nm excitation and a 598 nm emission filters. […] After incubation, the final fluorescence readout was obtained using the ViewLux plate reader (PerkinElmer) using a 525 nm excitation and a 598 nm emission filters.

Measured: outcome

NCCc1ccc(O)cc1
inactive: all assays above

Source: PubChem BioAssay (NCATS)
